From PubChem BioAssay

target: Concanavalin-A (Canavalia ensiformis) (UniProt P02866); experiment: compounds binding concanavalin A lectin – biochemical, small-molecule microarray, Alexa647 label, 635 nm, artefact control for SMM control protein annotation, primary screen (AID 1127); conditions: ConA-A647 binding fluorescence, higher = more signal;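 also: z combines 667 nm emission intensity with signal-to-noise across three replicate slides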
Sequence (P02866 whole entry, looked up): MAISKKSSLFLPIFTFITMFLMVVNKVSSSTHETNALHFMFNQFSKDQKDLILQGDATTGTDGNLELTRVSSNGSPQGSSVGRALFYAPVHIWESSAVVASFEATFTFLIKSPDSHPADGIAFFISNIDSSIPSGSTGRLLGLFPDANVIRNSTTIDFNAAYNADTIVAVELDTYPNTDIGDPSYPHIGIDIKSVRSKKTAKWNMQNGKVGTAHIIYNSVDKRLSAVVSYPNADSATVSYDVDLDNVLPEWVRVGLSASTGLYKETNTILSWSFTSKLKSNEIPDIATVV

SMILES | composite z-score
[N-]=[N+]=NCc1ccccc1[C@H]1OC(c2ccc(OCCCO)cc2)=N[C@@]1(Cc1ccccc1)C(=O)NCC(O)CO (stereo partly specified) | -0.0213
NC(=O)NCC#Cc1ccc2c(c1)[C@]1(C(=O)N2)[C@H](c2ccccc2OCCO)N2[C@H](c3ccccc3)[C@H](c3ccccc3)OC(=O)[C@H]2[C@@H]1C(=O)N1CCCCCCC1 | 1.11
CC(C)(C)OC(=O)CC[C@@]1(C(N)=O)N=C(c2ccc(OCCCO)cc2)O[C@@H]1c1ccccc1N=[N+]=[N-] | 1.13
C=CCC(OC(C)=O)[C@@H]1[C@@H](N(Cc2ccc(-c3cccc(C(F)(F)F)c3)o2)C(=O)Cc2ccc(OC)cc2)c2cc(OCCCO)ccc2N1C(=O)Cc1ccc(OC)cc1 (stereo partly specified) | -0.947
CCOC(=O)C1=CC[C@@H](c2cccc(Cl)c2)N(S(=O)(=O)c2ccc(C)cc2)[C@H]1c1ccc(C#N)cc1 | 1.11
Cc1ccc(F)cc1S(=O)(=O)N[C@@H]1CCN(Cc2ccc(C(F)(F)F)cc2)C1 | -0.628
C/C=C/[C@H](CCn1cc([C@H](O)c2ccccc2)nn1)[Si](C)(C)c1ccc(OC)cc1 | -0.971
COCC1C2CC[C@H]3C(OCc4ccc(F)cc4C(F)(F)F)OC[C@]4(C)[C@H]3C2=C(CN4C(=O)OC(C)(C)C)[C@H](C)C1COC (stereo partly specified) | 1.13
C=C(/C(=C/C[C@@H](OC(=O)c1ccncc1)c1ccc(CO)o1)c1cc(C(=O)OC)ccc1OC)C(C)C | 1.08
O=C1O[C@@H](c2ccccc2)[C@@H](c2ccccc2)N2[C@@H](c3ccc(O)cc3)[C@]3(C(=O)Nc4ccccc43)[C@@H](C(=O)N3CCCCCCC3)[C@H]12 | 1.17
COC(=O)[C@@]1(Cc2ccc(F)cc2)[C@H]2c3cc(C(=O)N4CCCC4)n(CCc4ccc(OC)c(Br)c4)c3C[C@H]2CN1C(=O)c1ccccc1 | 1.15
Cc1c(NC(=O)/C(C#N)=C/C=C/c2ccccc2)c(=O)n(-c2ccccc2)n1C | 0.802
C=C(C(=O)CC[C@@H](OC(=O)c1cccnc1)c1ccc(OCCO)cc1)C(C)C | 0.303
O=c1cccc(-c2cccc3ccccc23)o1 | -0.511
Cc1ccc(S(=O)(=O)N2CC(C(=O)O)=CCC2c2ccccc2)cc1 (stereo unspecified) | 0.0782
O=S(=O)(NCCCO)c1ccc(Br)cc1 | 0.397

SMILES | composite z-score
C=CCOC(=O)[C@@H]1[C@H]2C(=O)O[C@H](c3ccccc3)[C@H](c3ccccc3)N2[C@H](c2ccc(OCCOC(=O)[C@H]3C[C@H]4C(=O)N[C@@H](Cc5ccccc5)C(=O)N4[C@H]3c3ccc(O)cc3)cc2)[C@@]12C(=O)Nc1ccc(I)cc12 | 1.16
C=CCNC(=O)[C@H]1[C@@H]2C(=O)O[C@@H](c3ccccc3)[C@@H](c3ccccc3)N2[C@@H](c2ccc(O)cc2)[C@]12C(=O)Nc1ccc(C#Cc3ccc(OC)cc3)cc12 | 0.552
C[N+](C)(C)CCCC[C@@H]1NC(=O)[C@H]2C[C@@H](C(=O)O)[C@@H](c3cccc(OCCO)c3)N2C1=O | 1.22
Cn1c2c(c3ccccc31)C(=O)C1NC2C=CC1(C)C(=O)OCc1ccccc1 (stereo unspecified) | 0.909
CCCCC(=C=CC[C@H](O)c1ccccc1OCCO)C[C@H](O)c1cc(Cl)cc(Cl)c1O | 0.907
COc1c(C)cc(-c2cc3c(c(-c4ccccc4)n2)[Si](C(C)C)(C(C)C)O[C@H]3c2ccccc2)cc1C | 0.124
C=CCN1Cc2ccccc2C[C@]2(N=C(c3ccc(OCCCO)cc3)O[C@@H]2c2ccccc2)C1=O | 1.18
O=C(N1CCCCC1)[C@]1(CCS(=O)(=O)c2ccccc2)N=C(c2ccc(OCCCO)cc2)O[C@@H]1c1ccccc1 | 1.18
COc1ccc([Si](C)(C)[C@@H]2[C@@H](CCO)O[C@]3(C(=O)N(Cc4ccccc4)c4ccc(N(C=O)c5ccccc5)cc43)[C@H]2C)cc1 | 0.762
Cc1ccc(S[C@]2(C(=O)NCCCN(C)C)CC(=O)N(C(C)C)[C@@H]2c2ccc(CO)cc2I)cc1 | 0.257
C=C(COC)C(=O)CC[C@H](OC(=O)c1cccnc1)c1ccccc1OCCO | 0.475
CC(c1ccccc1)C(O)C1C=CC2C(=O)N(Cc3ccccc3)C(=O)C2N1n1cnnc1 (stereo unspecified) | 0.851
CN1C(=O)C2C=CC(C(O)C(C)(C)C)N(Nc3ccccc3)C2C1=O (stereo unspecified) | -0.127
CS(=O)(=O)CCOC(=O)C1=CC(c2ccc(CO)cc2)=CC(c2cccs2)N(Cc2cccc(OC(F)(F)F)c2)C=C1C(=O)OCCS(C)(=O)=O (stereo unspecified) | 0.911
Cc1ccc([C@H]2C(C(=O)O)=C[C@@H](C(C)C)N2S(=O)(=O)c2ccc(C)cc2)cc1 | 0.555
